Results: PubChem BioAssay (EPA / NIEHS)
Active and inactive are the calls of the source. How the source made its calls: active means hit-call score of the fitted dose curve at least 0.9, where 1 is the maximum; inactive means score below 0.9.

Experiments:
Settings in all cases: mRNA level, 48 h; actives raise or lower the signal
[1] = read-out: Lipase C (LIPC), LIPC (gene 3990); assay: LTEA_HepaRG_LIPC: Life Technologies and Expression Analysis (LTEA) Assay for Lipase C (LIPC) using HepaRG (AID 2283514)
Outline: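 HepaRG cells, 48 h after plating, treated in duplicate for 48 h in serum-free induction medium over 8 half-log concentrations from 100 uM, 0.5% DMSO. LIPC mRNA by TaqMan qRT-PCR normalized to ACTB/GAPDH/POLR2A; bidirectional fit versus DMSO.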

[2] = read-out: Lipoprotein lipase (LPL), LPL (gene 4023); assay: LTEA_HepaRG_LPL: Life Technologies and Expression Analysis (LTEA) Assay for Lipoprotein lipase (LPL) using HepaRG (AID 2283515)
Outline: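 Differentiated HepaRG cells, plated 48 h, then exposed 48 h in serum-free induction medium to 8 concentrations (top 100 uM, half-log steps) in 0.5% DMSO, duplicate. LPL mRNA measured by qRT-PCR, normalized to ACTB, GAPDH and POLR2A.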

[3] = read-out: MicroRNA 122 (MIR122), gene 406906; assay: LTEA_HepaRG_MIR122: Life Technologies and Expression Analysis (LTEA) Assay for MicroRNA 122 (MIR122) using HepaRG (AID 2283516); further: the transcript read is the microRNA miR-122
Outline: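 Differentiated human HepaRG cells were exposed 48 h in serum-free induction medium to eight half-log concentrations (top 100 uM, 0.5% DMSO). Transcript level was measured by TaqMan qRT-PCR, normalized to ACTB, GAPDH and POLR2A, and fitted bidirectionally versus DMSO.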

[4] = read-out: matrix metalloproteinase-10 (MMP10), MMP10 (gene 4319); assay: LTEA_HepaRG_MMP10: Life Technologies and Expression Analysis (LTEA) Assay for matrix metalloproteinase-10 (MMP10) using HepaRG (AID 2283517)
Outline: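 Differentiated HepaRG cells in serum-free induction medium exposed 48 h in duplicate to 8-point half-log series up to 100 uM in 0.5% DMSO. mRNA quantified by qRT-PCR, normalised to ACTB, GAPDH, POLR2A; bidirectional fit versus DMSO.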

MYC, MYC (gene 4609) = assay: LTEA_HepaRG_MYC: Life Technologies and Expression Analysis (LTEA) Assay for MYC using HepaRG (AID 2283518)
Outline: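 HepaRG, ~100,000 cells/well, collagen I; 48 h plating; serum-free induction medium; 48 h dosing, duplicate, 100 uM top, half-log, 0.5% DMSO; total RNA → qRT-PCR MYC; gain/loss fit vs DMSO.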

[5] = read-out: matrix metalloproteinase-3 (MMP3), MMP3 (gene 4314); assay: LTEA_HepaRG_MMP3: Life Technologies and Expression Analysis (LTEA) Assay for matrix metalloproteinase-3 (MMP3) using HepaRG (AID 2283519)
Outline: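 HepaRG cells (~100,000/well) in serum-free induction medium were dosed in duplicate for 48 h with an 8-point half-log series from 100 uM, 0.5% DMSO. MMP3 mRNA was quantified by Fluidigm TaqMan qRT-PCR, normalized to three housekeeping genes.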

[6] = read-out: Paternally Expressed 10 (PEG10), PEG10 (gene 23089); assay: LTEA_HepaRG_PEG10: Life Technologies and Expression Analysis (LTEA) Assay for Paternally Expressed 10 (PEG10) using HepaRG (AID 2283520)
Outline: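 Differentiated HepaRG cells, plated 48 h then switched to serum-free induction medium, were exposed in duplicate for 48 h to eight half-log concentrations topping at 100 uM in 0.5% DMSO. PEG10 mRNA was quantified by TaqMan qRT-PCR, normalised to ACTB, GAPDH and POLR2A.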

[7] = read-out: Nuclear factor NF-kappa-B p105 subunit (Homo sapiens) (UniProt P19838); assay: LTEA_HepaRG_NFKB1: Life Technologies and Expression Analysis (LTEA) Assay for Nuclear Factor Kappa B Subunit 1 (NFKB1) using HepaRG (AID 2283521)
Outline: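 NFKB1 transcript was measured by TaqMan qRT-PCR on Fluidigm arrays, normalised to three housekeeping genes and fitted in both directions against 0.5% DMSO. HepaRG cells were dosed in duplicate for 48 h in serum-free induction medium, eight half-log steps from 100 uM.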

[8] = read-out: Protein phosphatase 2A (PPP2R4), PTPA (gene 5524); assay: LTEA_HepaRG_PPP2R4: Life Technologies and Expression Analysis (LTEA) Assay for Protein phosphatase 2A (PPP2R4) using HepaRG (AID 2283522)
Outline: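 Differentiated HepaRG cells in serum-free induction medium were exposed in duplicate for 48 h to eight concentrations, top 100 uM with half-log dilutions, in 0.5% DMSO. PPP2R4 mRNA was quantified by TaqMan qRT-PCR, normalized to ACTB, GAPDH and POLR2A.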

[9] = read-out: Phosphatase and tensin (PTEN), PTEN (gene 5728); assay: LTEA_HepaRG_PTEN: Life Technologies and Expression Analysis (LTEA) Assay for Phosphatase and tensin (PTEN) using HepaRG (AID 2283523)
Outline: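 HepaRG cells, 48 h after plating, exposed in duplicate for 48 h in serum-free induction medium to 8 half-log concentrations up to 100 uM (0.5% DMSO). PTEN mRNA by qRT-PCR, normalized to ACTB, GAPDH, POLR2A; bidirectional fit versus DMSO.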

[10] = read-out: solute carrier (SLC22A1), SLC22A1 (gene 6580); assay: LTEA_HepaRG_SLC22A1: Life Technologies and Expression Analysis (LTEA) Assay for solute carrier (SLC22A1) using HepaRG (AID 2283524)
Outline: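 Differentiated human HepaRG cells in serum-free induction medium, exposed 48 h in duplicate to 8-point half-log series from 100 µM top in 0.5% DMSO. SLC22A1 mRNA by TaqMan qRT-PCR normalized to ACTB, GAPDH, POLR2A; bidirectional fit versus DMSO.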

[11] = read-out: Pyruvate Dehydrogenase Kinase 4 (PDK4), PDK4 (gene 5166); assay: LTEA_HepaRG_PDK4: Life Technologies and Expression Analysis (LTEA) Assay for Pyruvate Dehydrogenase Kinase 4 (PDK4) using HepaRG (AID 2283525)
Outline: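 HepaRG cells plated 48 h, then switched to serum-free induction medium and exposed in duplicate for 48 h to 8 half-log concentrations from 100 uM in 0.5% DMSO. PDK4 mRNA measured by qRT-PCR, normalized to ACTB, GAPDH and POLR2A; bidirectional fit versus DMSO.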

[12] = read-out: NAD(P)H dehydrogenase [quinone] 1 (NQO1), NQO1 (gene 1728); assay: LTEA_HepaRG_NQO1: Life Technologies and Expression Analysis (LTEA) Assay for NAD(P)H dehydrogenase [quinone] 1 (NQO1) using HepaRG (AID 2283526)
Outline: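 Differentiated HepaRG cells, plated 48 h and then switched to serum-free induction medium, were exposed in duplicate for 48 h to 8-point half-log concentrations up to 100 uM in 0.5% DMSO. mRNA measured by qRT-PCR, normalized to ACTB, GAPDH, POLR2A; bidirectional fit versus DMSO.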

[13] = read-out: Nuclear factor erythroid 2-related factor 2 (Homo sapiens) (UniProt Q16236); assay: LTEA_HepaRG_NFE2L2: Life Technologies and Expression Analysis (LTEA) Assay for Nuclear factor erythroid 2-related factor 2 (NFE2L2) Transcription Factor using HepaRG (AID 2283527)
Outline: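 Differentiated human HepaRG cells, serum-free induction medium, exposed 48 h in duplicate to eight half-log concentrations up to 100 uM in 0.5% DMSO. NFE2L2 mRNA by Fluidigm TaqMan qRT-PCR, normalised to ACTB, GAPDH, POLR2A; bidirectional change versus DMSO.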

[14] = read-out: succinate dehydrogenase complex iron sulfur subunit B (SDHB), SDHB (gene 6390); assay: LTEA_HepaRG_SDHB: Life Technologies and Expression Analysis (LTEA) Assay for succinate dehydrogenase complex iron sulfur subunit B (SDHB) using HepaRG (AID 2283528)
Outline: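 SDHB transcript level read by TaqMan qRT-PCR, housekeeping-normalised (ACTB, GAPDH, POLR2A), after 48 h chemical treatment of plated HepaRG cells; eight concentrations top 100 uM, half-log steps, 0.5% DMSO, duplicates; fitted both directions against DMSO.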

[15] = read-out: Signal transducer and activator of transcription 3 (Homo sapiens) (UniProt P40763); assay: LTEA_HepaRG_STAT3: Life Technologies and Expression Analysis (LTEA) Assay for Signal transducer and activator of transcription (STAT3) using HepaRG (AID 2283529)
Outline: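 Differentiated HepaRG cells, serum-free induction medium, dosed 48 h in duplicate, 8 half-log concentrations from 100 uM in 0.5% DMSO. STAT3 mRNA by qRT-PCR, normalised to ACTB, GAPDH, POLR2A; bidirectional fit versus DMSO.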

[16] = read-out: solute carrier (SLCO1B1), SLCO1B1 (gene 10599); assay: LTEA_HepaRG_SLCO1B1: Life Technologies and Expression Analysis (LTEA) Assay for solute carrier (SLCO1B1) using HepaRG (AID 2283530)
Outline: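 HepaRG, serum-free induction medium, 48 h dosing, 8-pt half-log from 100 uM, 0.5% DMSO vehicle, duplicates. Readout: SLCO1B1 mRNA, qRT-PCR, ACTB/GAPDH/POLR2A normalization; up or down fit vs DMSO.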

[17] = read-out: sulfotransferase 2A1 (SULT2A1), SULT2A1 (gene 6822); assay: LTEA_HepaRG_SULT2A1: Life Technologies and Expression Analysis (LTEA) Assay for sulfotransferase 2A1 (SULT2A1) using HepaRG (AID 2283531)
Outline: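 Transcript levels of SULT2A1, quantified by qRT-PCR and normalized to three housekeeping genes, serve as the readout. Human HepaRG cultures receive test chemicals for 48 h at up to 100 uM in half-log steps, with 0.5% DMSO vehicle.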

Measured: outcome

Chain of Nuclear factor NF-kappa-B p105 subunit (Homo sapiens) (P19838 whole entry, looked up): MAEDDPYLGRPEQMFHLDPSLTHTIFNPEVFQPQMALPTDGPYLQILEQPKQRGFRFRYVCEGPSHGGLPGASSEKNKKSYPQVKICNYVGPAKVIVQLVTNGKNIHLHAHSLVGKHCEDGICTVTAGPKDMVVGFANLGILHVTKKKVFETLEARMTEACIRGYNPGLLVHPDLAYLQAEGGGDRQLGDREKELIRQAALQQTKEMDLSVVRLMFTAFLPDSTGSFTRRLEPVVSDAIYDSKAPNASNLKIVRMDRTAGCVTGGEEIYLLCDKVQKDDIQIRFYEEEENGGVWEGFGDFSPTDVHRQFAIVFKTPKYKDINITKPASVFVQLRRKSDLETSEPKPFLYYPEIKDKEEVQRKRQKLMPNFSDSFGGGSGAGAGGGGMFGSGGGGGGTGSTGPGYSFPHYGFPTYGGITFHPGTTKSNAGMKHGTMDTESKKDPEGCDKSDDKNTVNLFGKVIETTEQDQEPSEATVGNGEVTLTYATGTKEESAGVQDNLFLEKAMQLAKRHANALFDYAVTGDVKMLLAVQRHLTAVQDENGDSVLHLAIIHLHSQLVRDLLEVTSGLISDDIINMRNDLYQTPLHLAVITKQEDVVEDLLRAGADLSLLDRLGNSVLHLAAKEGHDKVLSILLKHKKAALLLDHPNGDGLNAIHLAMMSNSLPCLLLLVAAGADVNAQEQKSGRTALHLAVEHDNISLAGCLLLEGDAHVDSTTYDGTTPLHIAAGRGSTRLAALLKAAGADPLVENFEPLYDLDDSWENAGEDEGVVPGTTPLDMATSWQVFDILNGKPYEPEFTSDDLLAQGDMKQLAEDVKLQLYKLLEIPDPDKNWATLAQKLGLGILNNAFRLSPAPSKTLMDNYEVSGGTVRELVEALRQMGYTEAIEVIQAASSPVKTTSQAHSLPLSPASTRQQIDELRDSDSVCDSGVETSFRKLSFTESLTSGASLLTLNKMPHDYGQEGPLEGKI
Chain of Signal transducer and activator of transcription 3 (Homo sapiens) (P40763 whole entry, looked up): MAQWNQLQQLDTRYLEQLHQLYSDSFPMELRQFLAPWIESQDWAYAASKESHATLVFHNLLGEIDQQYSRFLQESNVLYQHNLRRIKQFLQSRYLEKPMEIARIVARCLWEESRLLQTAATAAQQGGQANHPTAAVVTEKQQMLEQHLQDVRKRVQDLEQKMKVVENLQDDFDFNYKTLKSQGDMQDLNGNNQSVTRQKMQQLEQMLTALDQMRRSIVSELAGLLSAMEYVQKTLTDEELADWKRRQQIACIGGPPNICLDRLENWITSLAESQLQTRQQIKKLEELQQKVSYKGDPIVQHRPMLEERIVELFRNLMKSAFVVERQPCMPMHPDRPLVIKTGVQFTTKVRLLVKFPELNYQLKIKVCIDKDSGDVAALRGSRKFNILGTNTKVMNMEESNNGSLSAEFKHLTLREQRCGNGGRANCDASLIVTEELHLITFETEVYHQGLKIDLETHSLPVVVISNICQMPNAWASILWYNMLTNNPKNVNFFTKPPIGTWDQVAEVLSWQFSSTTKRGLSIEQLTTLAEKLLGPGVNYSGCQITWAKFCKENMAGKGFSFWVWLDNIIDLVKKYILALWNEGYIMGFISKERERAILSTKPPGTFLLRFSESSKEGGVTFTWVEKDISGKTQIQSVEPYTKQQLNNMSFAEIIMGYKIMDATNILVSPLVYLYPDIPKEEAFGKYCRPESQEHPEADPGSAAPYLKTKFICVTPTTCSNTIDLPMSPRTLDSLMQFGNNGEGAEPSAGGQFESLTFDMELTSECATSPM
Chain of Nuclear factor erythroid 2-related factor 2 (Homo sapiens) (Q16236 whole entry, looked up): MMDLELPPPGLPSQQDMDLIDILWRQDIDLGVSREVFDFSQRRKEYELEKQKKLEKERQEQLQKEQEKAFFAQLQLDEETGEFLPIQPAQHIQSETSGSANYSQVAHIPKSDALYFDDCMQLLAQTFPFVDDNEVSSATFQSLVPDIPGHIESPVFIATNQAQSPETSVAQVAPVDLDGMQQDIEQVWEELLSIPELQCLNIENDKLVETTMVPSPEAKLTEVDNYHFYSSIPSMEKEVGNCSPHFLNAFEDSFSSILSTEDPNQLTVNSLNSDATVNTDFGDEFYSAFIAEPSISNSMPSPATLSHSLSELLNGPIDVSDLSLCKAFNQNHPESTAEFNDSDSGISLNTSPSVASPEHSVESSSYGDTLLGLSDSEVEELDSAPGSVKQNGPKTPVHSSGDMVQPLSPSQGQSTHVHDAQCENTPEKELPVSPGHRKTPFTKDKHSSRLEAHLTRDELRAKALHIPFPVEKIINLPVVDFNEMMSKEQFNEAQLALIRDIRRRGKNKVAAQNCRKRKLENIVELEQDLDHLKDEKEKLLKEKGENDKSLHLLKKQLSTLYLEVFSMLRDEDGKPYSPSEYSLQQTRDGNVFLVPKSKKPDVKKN

c1cc[n+]2c(c1)-c1cccc[n+]1CC2
inactive: [1] | [2] | [3] | [4] | MYC, MYC (gene 4609) | [5] | [6] | [7] | [8] | [9] | [10] | [11] | [12] | [13] | [14] | [15] | [16] | [17]
